Data taken from PubChem BioAssay AID493201 (National Center for Advancing Translational Sciences (NCATS), 2011).
Records with an inconclusive call do not appear. A call without a number means that no potency is given here. The source made the active and inactive calls. Calls come from the whole dose curve; as a rule, active = well fitted activation curve with a large enough effect; inconclusive = small, poorly fitted or top-dose-only effect; inactive = no such curve, though single readings can be large or run the other way.
Potency is the fitted concentration of half-maximal effect.

Assay: qHTS Assay for Identifying a Potential Treatment of Ataxia-Telangiectasia: Secondary assay (no NCS) hit validation;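 note: phosphorylated KAP1 signal as a proxy for ATM-like kinase activity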
Conditions: A-T patient fibroblasts, AlphaLISA, no DNA damage added, 90 min; series mostly up to 76.9 µM
How it was run: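 hTERT-immortalized A-T patient fibroblasts (F2112), 500 cells/well, exposed to compounds at up to 76.7 uM final without NCS at 37C. KAP-1 phosphorylation measured by AlphaLISA after lysis and 6 h detection at 25C.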
For `CC(C)C1CC(CCN)(c2ccccc2)CCO1` (stereo not given), the Potency was “inactive”.
In the case of `COc1cccc(C(=O)NOCc2ccc(C)cc2)c1OC`, the Potency is reported as “inactive”.
With `O=C(c1ccc(F)cc1)c1ccc(N2CCCCC2)cc1` the Potency was “inactive”.
With `CCOc1ccc(NC2=CC(=O)CCC2)cc1` the Potency was “inactive”.
In the case of `CC1=C/C(=C\C=C(C#N)C#N)N(C)c2ccccc21`, the Potency is reported as “inactive”.
With `C=CCN1C(=O)/C(=C/C(=O)OC)S/C1=N\NC(=O)c1ccccc1` the Potency was “inactive”.
For `C/C=C\C=C/C(=O)Nc1cccc(C2=NOC3(C2)C[C@@H](C(N)=O)N(C(=O)COc2ccc(Cl)cc2)C3)c1` (stereo not given in full), the Potency was “inactive”.
With `COc1ccccc1N1CCN(C(=O)c2cc(=O)c3c(C)cc(C)cc3o2)CC1` the Potency was “inactive”.
For `CN(C)C(=O)c1nc2ccc(Cl)cn2c1CNCc1cccc(OC(F)(F)F)c1`, the Potency was “inactive”.
With `COc1cccc(CN(C)CC(=O)NCc2ccc(F)cc2)c1OC` the Potency was “inactive”.
In the case of `COc1cccc(OC)c1C(=O)NC(=O)Nc1c(C)cccc1C`, the Potency is reported as “inactive”.
For `COc1ccc(NCc2cc(=O)oc3cc(NC(C)=O)ccc23)cc1`, the Potency was “inactive”.
With `O=C(C(c1ccccc1)c1ccccc1)N1CC[C@@]2(O)CCCC[C@H]2C1` the Potency was “inactive”.
In the case of `COc1ccccc1-n1c(SCC(N)=O)nc2sc3c(c2c1=O)CCC3`, the Potency is reported as “inactive”.
In the case of `CCN(CC)S(=O)(=O)c1ccc(Cl)c(NC(=O)CCCCl)c1`, the Potency is reported as “inactive”.
For `COc1ccc(Nc2cc3n(c(=O)n2)CCc2cc(OC)c(OC)cc2-3)cc1`, the Potency was “inactive”.
For `CCC(C)Nc1nc(N)c([N+](=O)[O-])c(NCCO)n1` (stereo not given), the Potency was “inactive”.
With `CCc1nnc2n1N=C(c1cccc([N+](=O)[O-])c1)CS2` the Potency was 51.9 µM (active).
For `Cc1cc2nc3ccc(=[N+](C)C)cc-3sc2cc1N`, the Potency was “inactive”.
In the case of `COc1ccc(C2(C)CC(C)(C)Nc3ccccc32)cc1` (stereo not given), the Potency is reported as “inactive”.
With `Cc1[nH]c2c(C)cccc2c1CN1CCC(CO)(Cc2ccccc2)CC1` the Potency was 1.84 µM (active).
For `COCCCNC(=O)c1c[nH]c2ccc(S(=O)(=O)N(C)c3ccccc3C)cc2c1=O`, the Potency was “inactive”.
With `O=C(CSc1ccccn1)N/N=C/C=C/c1ccccc1` the Potency was “inactive”.
With `COc1ccc(N(CCC#N)C(=O)/C(C#N)=C\c2cccs2)cc1` the Potency was “inactive”.
In the case of `Clc1cccc(Cl)c1CSc1nnc(-c2ccncc2)s1`, the Potency is reported as 41.2 µM (active).
In the case of `CCOC(=O)N1CCN(c2nc(N(c3ccccc3)c3ccccc3)nc(-n3ccnc3)n2)CC1`, the Potency is reported as “inactive”.
With `C/C(CCC1CC(C)OC1=O)=N\NC(N)=S` (stereo not given) the Potency was “inactive”.
In the case of `N#Cc1c(-c2ccccc2)cc(-c2ccccc2)[nH]c1=O`, the Potency is reported as “inactive”.
In the case of `C=C(C)n1c(=O)n(Cc2ccccc2C)c2ccccc21`, the Potency is reported as “inactive”.
With `COc1ccc(-n2c(C)cc(=O)[nH]c2=O)cc1` the Potency was “inactive”.
With `CNC(=O)/C=C/c1cc(C(=O)c2ccc(Cl)cc2Cl)cn1C` the Potency was “inactive”.
In the case of `COC(=O)Cn1ccc2cc(S(=O)(=O)N3CCCCC3)ccc21`, the Potency is reported as “inactive”.
For `CNC(=O)c1ccc(-c2sc3nc(N4CCOCC4)c4c(c3c2N)CC(C)(C)OC4)o1`, the Potency was 29.2 µM (active).
With `O=C(O)c1nccnc1C(=O)Nc1ccccc1-c1ccccc1` the Potency was “inactive”.
With `CC(=O)c1sc2nc(C)c3c(c2c1N)CCCC3` the Potency was “inactive”.
